{"source": "the supplement of paper PMC10849652", "note": "Of roughly 7,900 targets only a part is listed; those with a hit were picked by preference. About 0.6% of all pairs of compound and target were hits. Values without a mark were called inactive.", "data": [{"compound": "CS(=O)(=O)CCNCc1ccc(-c2ccc3ncnc(Nc4ccc(OCc5cccc(F)c5)c(Cl)c4)c3c2)o1 [lapatinib]", "assay": "log2 fold change, soluble protein after heating vs DMSO (PISA); higher = thermal stabilisation; K562 cells, 10 uM, 30 min; active = over 0.2 and 3.5 SD of the protein, either way, in both replicates (recomputed)", "summary_of_the_method": "(§1)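 K562 cells at 2×10^6 cells/mL were treated with 10 μM compound for 30 min. Aliquots were heated for 3 min across 48°C-58°C, pooled, and extracted in PBS with 0.5% NP-40 at 4°C; soluble protein was the supernatant after 21,000xg for 90 min. Soluble protein was quantified by TMTpro 16plex LC-MS/MS with channel sums equalised, and reported as log2 fold change in thermal stability against DMSO controls, with values from duplicates.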", "values": [{"target": "SNX2 isoform 2 (UniProt O60749)", "log2 fold change": 0.041}, {"target": "SSBP4 (UniProt Q9BWG4)", "log2 fold change": -0.145}, {"target": "TK1 (UniProt K7ERV3)", "log2 fold change": -0.107}, {"target": "TBK1 (UniProt Q9UHD2)", "sequence (Q9UHD2 whole entry, looked up)": "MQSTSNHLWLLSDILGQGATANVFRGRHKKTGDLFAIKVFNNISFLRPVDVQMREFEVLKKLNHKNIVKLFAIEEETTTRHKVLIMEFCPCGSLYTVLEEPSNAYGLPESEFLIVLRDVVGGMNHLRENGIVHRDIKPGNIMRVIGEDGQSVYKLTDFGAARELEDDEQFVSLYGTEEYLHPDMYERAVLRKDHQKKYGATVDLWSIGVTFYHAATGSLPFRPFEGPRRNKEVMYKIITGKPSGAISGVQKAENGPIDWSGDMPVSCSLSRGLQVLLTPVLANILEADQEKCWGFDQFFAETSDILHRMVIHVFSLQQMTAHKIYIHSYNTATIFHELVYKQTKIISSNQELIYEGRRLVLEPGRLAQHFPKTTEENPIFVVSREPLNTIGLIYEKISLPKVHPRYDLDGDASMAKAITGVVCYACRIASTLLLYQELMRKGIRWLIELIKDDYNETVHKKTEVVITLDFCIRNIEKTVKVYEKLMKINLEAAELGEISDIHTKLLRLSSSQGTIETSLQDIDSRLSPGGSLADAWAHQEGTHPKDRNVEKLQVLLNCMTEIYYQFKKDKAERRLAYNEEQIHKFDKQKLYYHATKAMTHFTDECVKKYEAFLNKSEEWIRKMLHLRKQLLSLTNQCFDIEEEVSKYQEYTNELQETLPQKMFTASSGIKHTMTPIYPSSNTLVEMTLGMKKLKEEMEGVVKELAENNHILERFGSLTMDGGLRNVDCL", "log2 fold change": -0.018}, {"target": "SLC8B1 (UniProt Q6J4K2)", "sequence (Q6J4K2 whole entry, looked up)": "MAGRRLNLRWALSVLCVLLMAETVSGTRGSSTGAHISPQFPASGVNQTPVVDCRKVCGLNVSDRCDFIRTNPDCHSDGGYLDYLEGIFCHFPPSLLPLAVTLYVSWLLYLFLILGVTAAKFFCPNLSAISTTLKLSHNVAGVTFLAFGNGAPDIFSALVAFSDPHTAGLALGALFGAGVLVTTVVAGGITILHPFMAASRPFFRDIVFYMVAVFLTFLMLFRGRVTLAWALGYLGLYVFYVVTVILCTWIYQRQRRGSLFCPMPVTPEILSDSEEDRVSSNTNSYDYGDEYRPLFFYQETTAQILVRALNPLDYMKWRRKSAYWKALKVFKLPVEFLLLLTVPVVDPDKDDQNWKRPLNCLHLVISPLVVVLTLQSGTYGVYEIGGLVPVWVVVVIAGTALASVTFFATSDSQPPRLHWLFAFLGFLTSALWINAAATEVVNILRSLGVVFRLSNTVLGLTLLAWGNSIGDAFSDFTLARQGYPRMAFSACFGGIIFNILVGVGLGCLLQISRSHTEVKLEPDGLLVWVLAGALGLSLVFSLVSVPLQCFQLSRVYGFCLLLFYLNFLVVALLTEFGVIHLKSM", "log2 fold change": 0.066}, {"target": "TBP (UniProt P20226)", "log2 fold change": 0.023}, {"target": "SLC9A6 isoform 3 (UniProt Q92581)", "log2 fold change": -0.072}, {"target": "TEX30 (UniProt Q5JUR7)", "log2 fold change": -0.029}, {"target": "SOX5 (UniProt P35711)", "log2 fold change": 0.051}, {"target": "SMPD4 isoform 2 (UniProt Q9NXE4)", "sequence (Q9NXE4 whole entry, looked up)": "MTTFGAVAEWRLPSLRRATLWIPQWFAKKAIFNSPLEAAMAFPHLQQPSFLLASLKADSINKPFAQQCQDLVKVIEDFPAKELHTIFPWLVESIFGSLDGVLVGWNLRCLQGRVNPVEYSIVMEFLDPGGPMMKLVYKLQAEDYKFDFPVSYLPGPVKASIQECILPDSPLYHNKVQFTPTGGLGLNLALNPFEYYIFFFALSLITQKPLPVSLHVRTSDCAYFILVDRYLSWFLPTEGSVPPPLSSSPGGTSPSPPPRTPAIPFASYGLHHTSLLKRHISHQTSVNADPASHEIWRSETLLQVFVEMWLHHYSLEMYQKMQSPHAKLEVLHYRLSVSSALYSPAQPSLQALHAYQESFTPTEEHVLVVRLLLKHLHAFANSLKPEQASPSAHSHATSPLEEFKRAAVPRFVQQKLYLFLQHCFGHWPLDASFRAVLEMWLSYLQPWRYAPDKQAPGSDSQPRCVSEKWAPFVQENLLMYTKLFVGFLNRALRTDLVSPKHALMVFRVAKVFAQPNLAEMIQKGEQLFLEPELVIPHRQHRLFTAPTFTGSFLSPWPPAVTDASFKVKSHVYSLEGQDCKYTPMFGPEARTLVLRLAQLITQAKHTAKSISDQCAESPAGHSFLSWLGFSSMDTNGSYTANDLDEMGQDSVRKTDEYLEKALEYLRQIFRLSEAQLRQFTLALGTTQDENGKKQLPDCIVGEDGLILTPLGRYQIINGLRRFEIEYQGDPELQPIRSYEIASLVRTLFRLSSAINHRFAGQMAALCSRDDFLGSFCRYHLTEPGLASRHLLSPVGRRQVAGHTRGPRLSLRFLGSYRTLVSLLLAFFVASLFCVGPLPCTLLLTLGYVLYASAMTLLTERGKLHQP", "log2 fold change": 0.131}, {"target": "SRC isoform 2 (UniProt P12931)", "sequence (P12931 whole entry, looked up)": "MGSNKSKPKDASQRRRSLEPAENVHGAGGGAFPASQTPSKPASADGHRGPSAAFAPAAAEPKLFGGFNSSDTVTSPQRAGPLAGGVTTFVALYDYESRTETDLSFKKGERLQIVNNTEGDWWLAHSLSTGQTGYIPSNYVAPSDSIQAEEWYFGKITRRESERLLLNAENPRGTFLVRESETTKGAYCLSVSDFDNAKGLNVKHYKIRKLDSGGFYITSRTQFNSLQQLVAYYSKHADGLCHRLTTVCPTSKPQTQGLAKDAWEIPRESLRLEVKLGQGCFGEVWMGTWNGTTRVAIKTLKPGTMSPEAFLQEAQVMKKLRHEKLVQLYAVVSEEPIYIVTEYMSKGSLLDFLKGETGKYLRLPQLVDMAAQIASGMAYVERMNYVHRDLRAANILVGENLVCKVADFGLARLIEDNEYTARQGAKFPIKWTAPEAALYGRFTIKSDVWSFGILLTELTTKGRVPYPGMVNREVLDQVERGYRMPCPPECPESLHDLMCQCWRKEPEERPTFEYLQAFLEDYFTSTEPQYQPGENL", "log2 fold change": 0.088}, {"target": "SMARCA4 (UniProt P51532)", "sequence (P51532 whole entry, looked up)": "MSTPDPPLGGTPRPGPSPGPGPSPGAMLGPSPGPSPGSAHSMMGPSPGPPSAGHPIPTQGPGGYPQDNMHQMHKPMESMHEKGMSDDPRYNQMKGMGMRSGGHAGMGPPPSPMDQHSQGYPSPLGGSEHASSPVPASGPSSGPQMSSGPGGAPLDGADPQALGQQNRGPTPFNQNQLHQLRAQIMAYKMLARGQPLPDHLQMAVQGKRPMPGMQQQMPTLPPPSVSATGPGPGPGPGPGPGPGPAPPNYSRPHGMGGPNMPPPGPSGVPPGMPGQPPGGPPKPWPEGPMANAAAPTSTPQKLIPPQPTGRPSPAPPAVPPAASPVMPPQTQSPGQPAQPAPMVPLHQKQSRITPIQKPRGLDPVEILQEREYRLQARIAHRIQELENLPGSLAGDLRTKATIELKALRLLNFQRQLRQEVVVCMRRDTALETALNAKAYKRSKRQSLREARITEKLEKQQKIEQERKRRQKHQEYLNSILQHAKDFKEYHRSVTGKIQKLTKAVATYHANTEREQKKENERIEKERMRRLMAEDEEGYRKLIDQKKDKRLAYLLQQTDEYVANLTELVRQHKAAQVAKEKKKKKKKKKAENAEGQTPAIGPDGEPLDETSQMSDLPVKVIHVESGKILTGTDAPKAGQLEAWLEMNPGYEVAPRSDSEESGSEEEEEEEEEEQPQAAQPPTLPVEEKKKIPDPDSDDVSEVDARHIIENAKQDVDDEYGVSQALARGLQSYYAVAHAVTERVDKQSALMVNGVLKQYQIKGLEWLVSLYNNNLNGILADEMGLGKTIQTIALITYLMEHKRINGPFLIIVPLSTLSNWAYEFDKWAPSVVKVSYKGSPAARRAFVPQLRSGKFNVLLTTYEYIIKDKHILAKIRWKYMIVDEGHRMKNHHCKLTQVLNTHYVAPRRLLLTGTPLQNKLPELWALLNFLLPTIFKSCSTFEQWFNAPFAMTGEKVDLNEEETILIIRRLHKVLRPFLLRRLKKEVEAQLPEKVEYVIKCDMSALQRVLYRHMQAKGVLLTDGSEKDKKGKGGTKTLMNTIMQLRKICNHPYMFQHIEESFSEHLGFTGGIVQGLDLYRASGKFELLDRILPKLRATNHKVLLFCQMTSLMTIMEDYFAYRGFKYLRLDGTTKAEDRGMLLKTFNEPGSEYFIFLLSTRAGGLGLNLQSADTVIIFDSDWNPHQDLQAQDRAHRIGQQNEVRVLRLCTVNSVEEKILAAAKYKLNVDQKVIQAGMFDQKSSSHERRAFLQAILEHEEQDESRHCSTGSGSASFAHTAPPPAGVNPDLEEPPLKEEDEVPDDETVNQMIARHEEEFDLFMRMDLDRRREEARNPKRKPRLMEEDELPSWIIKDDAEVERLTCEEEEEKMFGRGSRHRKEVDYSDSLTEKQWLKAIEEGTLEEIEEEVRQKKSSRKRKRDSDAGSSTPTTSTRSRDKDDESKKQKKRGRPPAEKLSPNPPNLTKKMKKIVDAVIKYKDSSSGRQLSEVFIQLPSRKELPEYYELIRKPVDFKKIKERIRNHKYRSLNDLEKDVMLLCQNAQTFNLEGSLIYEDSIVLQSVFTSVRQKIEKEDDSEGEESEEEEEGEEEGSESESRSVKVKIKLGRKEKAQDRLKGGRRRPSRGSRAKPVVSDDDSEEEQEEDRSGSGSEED", "log2 fold change": "-0.544 (active)"}, {"target": "TBC1D20 isoform 3 (UniProt Q96BZ9)", "sequence (Q96BZ9 whole entry, looked up)": "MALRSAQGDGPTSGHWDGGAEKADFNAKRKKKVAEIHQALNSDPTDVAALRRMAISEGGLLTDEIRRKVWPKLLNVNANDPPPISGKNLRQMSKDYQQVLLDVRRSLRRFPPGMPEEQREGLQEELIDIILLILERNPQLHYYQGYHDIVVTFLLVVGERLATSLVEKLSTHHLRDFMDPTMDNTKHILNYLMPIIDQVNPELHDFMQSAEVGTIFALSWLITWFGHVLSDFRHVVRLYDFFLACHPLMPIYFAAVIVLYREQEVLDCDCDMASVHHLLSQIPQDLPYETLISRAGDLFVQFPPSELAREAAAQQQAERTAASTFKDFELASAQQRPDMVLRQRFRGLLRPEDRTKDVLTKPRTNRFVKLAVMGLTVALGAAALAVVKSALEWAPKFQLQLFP", "log2 fold change": -0.03}, {"target": "TM7SF2 (UniProt O76062)", "log2 fold change": 0}, {"target": "TAOK2 (UniProt Q9UL54)", "log2 fold change": 0.022}, {"target": "SLC38A7 (UniProt Q9NVC3)", "log2 fold change": -0.057}, {"target": "SRXN1 (UniProt Q9BYN0)", "sequence (Q9BYN0 whole entry, looked up)": "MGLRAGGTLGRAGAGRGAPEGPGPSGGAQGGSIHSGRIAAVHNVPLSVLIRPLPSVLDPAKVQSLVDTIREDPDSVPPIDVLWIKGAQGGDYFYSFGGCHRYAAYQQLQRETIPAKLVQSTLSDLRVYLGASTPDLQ", "log2 fold change": 0.151}, {"target": "SRSF9 (UniProt Q13242)", "log2 fold change": 0.155}, {"target": "SNRK (UniProt Q9NRH2)", "log2 fold change": 0.016}, {"target": "SYK (UniProt P43405)", "log2 fold change": 0.06}]}, {"compound": "CS(=O)(=O)N1CCN(Cc2cc3nc(-c4cccc5[nH]ncc45)nc(N4CCOCC4)c3s2)CC1 [pictilisib]", "assay": "log2 fold change, soluble protein after heating vs DMSO (PISA); higher = thermal stabilisation; K562 cells, 10 uM, 30 min; active = over 0.2 and 3.5 SD of the protein, either way, in both replicates (recomputed)", "summary_of_the_method": "as §1", "values": [{"target": "SSBP4 (UniProt Q9BWG4)", "log2 fold change": 0.117}, {"target": "TK1 (UniProt K7ERV3)", "log2 fold change": 0.102}, {"target": "TBK1 (UniProt Q9UHD2)", "log2 fold change": 0.009}, {"target": "SLC8B1 (UniProt Q6J4K2)", "log2 fold change": 0.016}, {"target": "SLC46A1 (UniProt Q96NT5)", "log2 fold change": 0.061}, {"target": "TCOF1 isoform 3 (UniProt Q13428)", "log2 fold change": 0.188}, {"target": "SPIRE1 (UniProt Q08AE8)", "log2 fold change": 0.188}, {"target": "TBC1D2 (UniProt Q9BYX2)", "log2 fold change": -0.097}, {"target": "TEX30 (UniProt Q5JUR7)", "log2 fold change": 0.057}, {"target": "SMPD4 isoform 2 (UniProt Q9NXE4)", "log2 fold change": -0.108}, {"target": "SRC isoform 2 (UniProt P12931)", "log2 fold change": 0.113}, {"target": "SMARCA4 (UniProt P51532)", "log2 fold change": 0.025}, {"target": "TBC1D20 isoform 3 (UniProt Q96BZ9)", "log2 fold change": -0.073}, {"target": "TAOK2 (UniProt Q9UL54)", "log2 fold change": 0.003}, {"target": "SLC38A7 (UniProt Q9NVC3)", "log2 fold change": 0.022}, {"target": "SRXN1 (UniProt Q9BYN0)", "log2 fold change": "-0.562 (active)"}, {"target": "SRSF9 (UniProt Q13242)", "log2 fold change": -0.036}, {"target": "SSB (UniProt E7ERC4)", "log2 fold change": -0.086}, {"target": "SLC39A1 (UniProt Q9NY26)", "log2 fold change": -0.053}]}]}
